From PubChem BioAssay (NCATS) come the findings set out here.

Results filed as inconclusive are left out. A call without a number means that no potency is given here. The source made the active and inactive calls. Calls come from the whole dose curve; as a rule, active = well fitted inhibition curve with a large enough effect; inconclusive = small, poorly fitted or top-dose-only effect; inactive = flat fitted curve, though single readings scatter.

The subject of the experiment is Zika virus NS2B-NS3 protease. Kind of experiment: Primary screen GU AMC qHTS for Zika virus inhibitors (AID 1347154). Note: nearly all actives have a fitted effect of over 70% in size. Particulars: Zika NS2B-NS3 unlinked protease, AMC fluorogenic substrate; series mostly up to 54.1 µM. In short, it runs like this: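 Fluorogenic AMC-substrate cleavage by noncovalent NS2B-NS3 protease complex (25 nM, pH 8.0 Tris buffer with Tween 20) followed for 15 minutes at room temperature (~20% conversion). Percent inhibition from ex340/em450 signal change, fitted by 4-parameter Hill equation.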
A general note: In qHTS, concentration-response curves come from the screen itself.
Regarding `O=C1NC(c2ccccc2)(c2ccccc2)C(=O)N1COP(=O)(O)O`, the Potency entry was “inactive”.

With `Cc1cc(O)c(C)c(C)c1O`, the Potency result was “inactive”.

For the molecule `O=C(OCCN1CCOCC1)c1cccnc1Nc1cccc(C(F)(F)F)c1`, the Potency result was “inactive”.

With `CO[C@]1(NC(=O)CSC(F)F)C(=O)N2C(C(=O)O)=C(CSc3nnnn3CCO)CO[C@H]21`, the Potency result is “inactive”.

With `O=C(Nc1ccc(Cl)cc1)Nc1ccc(Cl)c(Cl)c1`, the Potency entry is “inactive”.

As for `CCN(CC)CC(=O)Nc1c(C)cccc1C(=O)OC`, the Potency entry is “inactive”.

In the case of `CC(=O)Nc1ccn(C2COC(COC(=O)c3ccccc3)O2)c(=O)n1` (stereo not drawn), the Potency result is “inactive”.

As to `NC(=O)NS(=O)(=O)c1ccc(Cl)cc1`, the Potency entry was “inactive”.

In the case of `CC(=O)O[C@@H]1CC2C3CCc4cc(OC(=O)c5ccccc5)ccc4C3CCC2(C)[C@H]1OC(C)=O` (stereo partly drawn), the Potency result was “inactive”.

`C[C@@H](O[C@H]1OCCN(Cc2n[nH]c(=O)[nH]2)[C@H]1c1ccc(F)cc1)c1cc(C(F)(F)F)cc(C(F)(F)F)c1`: the Potency result is “inactive”.

As for `CN(C(=O)C(Cl)Cl)c1ccc(OC(=O)c2ccco2)cc1`, the Potency entry was “inactive”.

Take `O=C(O)Cn1c(=O)n(Cc2ccc(Br)cc2F)c(=O)c2ccc(Cl)cc21`: the Potency entry was “inactive”.

`C[C@H]1C[C@H](O)c2ccsc2S1(=O)=O`: the Potency result was “inactive”.

For the molecule `COc1cc(C=O)ccc1O`, the Potency entry was “inactive”.

In the case of `CCOC(=O)c1ccc(OCCN2C[C@H](O)[C@@H](O)[C@H](O)[C@H]2CO)cc1`, the Potency entry is “inactive”.

On to `CN(CC1(C)CCCO1)S(=O)(=O)c1ccc(Cl)c(S(N)(=O)=O)c1` (stereo not drawn), for which the Potency result was “inactive”.

In the case of `C[C@@H](C1=C(CCN(C)C)Cc2ccccc21)c1ccccn1`, the Potency entry was “inactive”.

In the case of `CC(C)(c1ccc(O)cc1)c1ccc(O)cc1`, the Potency result was “inactive”.
